ALDH1A1 inh = qHTS Assay for Inhibitors of Aldehyde Dehydrogenase 1 (ALDH1A1). hit rate 7.3% among 220,000. Purified ALDH1A1, NADH fluorescence, propionaldehyde substrate. Potency, µM (highest dose often 75.3 µM), inactives show at the highest dose activity, negative = inhibition, usual class: inhibitors. AID 1030, 2008;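 note: potency is the fitted concentration of half-maximal effect; plate controls were no enzyme wells and a reference inhibitor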
Target sequence (P00352 whole entry, looked up): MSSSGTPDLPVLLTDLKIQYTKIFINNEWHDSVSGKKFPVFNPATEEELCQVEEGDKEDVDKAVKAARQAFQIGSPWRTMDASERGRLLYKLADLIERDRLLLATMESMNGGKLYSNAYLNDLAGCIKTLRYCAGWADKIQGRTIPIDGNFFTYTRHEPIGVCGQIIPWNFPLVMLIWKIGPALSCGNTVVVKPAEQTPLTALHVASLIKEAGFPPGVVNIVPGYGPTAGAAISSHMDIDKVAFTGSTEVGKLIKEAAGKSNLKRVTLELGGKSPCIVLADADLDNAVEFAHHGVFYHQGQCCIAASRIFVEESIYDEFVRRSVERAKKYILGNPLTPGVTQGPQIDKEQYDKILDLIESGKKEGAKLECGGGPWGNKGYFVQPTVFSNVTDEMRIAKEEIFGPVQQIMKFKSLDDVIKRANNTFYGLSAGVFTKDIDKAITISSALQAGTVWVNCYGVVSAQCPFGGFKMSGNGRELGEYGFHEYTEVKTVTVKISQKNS
12-hLO inh = qHTS Assay for Inhibitors of 12-hLO (12-human lipoxygenase) | purified 12-hLO, xylenol orange hydroperoxide absorbance | Potency, µM (doses to about 57.1 µM), without a hit: at the highest dose activity change, negative = inhibition, usual class: inhibitors | hit rate 0.12% among 150,000 | AID 1452, 2008; active = well fitted inhibition curve with a large enough effect; inconclusive = small, poorly fitted or top-dose-only effect; note: potency is the fitted concentration of half-maximal effect; nearly all actives have a fitted effect of over 55% in size
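150 nM 12hLO, 25 mM Hepes pH 7.0 + 0.01% Triton X-100; cpd preinc 15 min RT; 40 uM arachidonic acid, 30 min RT; Fe-XO 30 min; A573/A405 ratio as read-out.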
HPGD block = qHTS Assay for Inhibitors of HPGD (15-Hydroxyprostaglandin Dehydrogenase); 15-hydroxyprostaglandin dehydrogenase [NAD(+)] (Homo sapiens), P15428; purified HPGD, NADH fluorescence kinetic, PGE2 substrate; Potency, µM, without a hit: top-dose activity change, negative = inhibition, actives largely listed as inhibitors; hit rate 4.3% among 150,000; note: potency is the fitted concentration of half-maximal effect
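20 nM HPGD preincubated 15 min at room temperature with compound in 50 mM Tris-HCl pH 8, 0.01% Tween 20. Started with 1 mM NAD+ and 30 uM prostaglandin E2; NADH fluorescence (360/450 nm) read 5 times over 30-s intervals, last minus first.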
PNC assembly inh = High Content Assay for Compounds that inhibit the Assembly of the Perinucleolar Compartment | PC3M PTB-GFP, PNC prevalence imaging, 16 h; stronger effect = lower value | activity change (PNC), negative = inhibition, % at 10 µM | hit rate 3.1% among 140,000 | AID 2417, 2010;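 active = readout at or below -70, meaning at least 70% loss of cells showing the perinucleolar compartment, a nuclear body marking cancer cells; inconclusive = readout between -30 and a set limit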;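 note: plate controls were DMSO wells for no effect and camptothecin positive control wells for full effect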
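Compounds are pinned in duplicate onto adhered PC3M cells stably expressing GFP-tagged PTB and incubated 16 h at 37 C. Cells are then fixed, nuclei stained with Hoechst, and PNC-positive cells counted.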
Lamin A splicing = qHTS Assay for Modulators of Lamin A Splicing; HeLa LMNA splicing GFP/RFP minigene ratio, 48 h; Potency, µM (doses to about 46.1 µM), inactives show at the top dose ratio change, negative = inhibition, usual class: inhibitors; hit rate 0.01% among 200,000; active = well fitted inhibition curve with a large enough effect in the signal ratio, with a control signal flat, not every such curve was filed as active; inconclusive = small, poorly fitted or top-dose-only effect, or effect the other way, or a change in a side signal; the % refers to the signal ratio; note: potency is the fitted concentration of half-maximal effect
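Read-out is the ratio of GFP to DsRed2 object intensity, acquired by 488 nm laser-scanning cytometry on HeLa lamin A-EGFP minigene reporter cells. Compound incubation 48 hrs at 37 °C in Opti-MEM with 2% FBS; DMSO 0.5% final.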
An asterisk follows results filed as active; ? = inconclusive; . = not tested or not shown; [ ] = dose if it differs, or a comment. The list is not random: actives were taken first. Their share in the collection is about 10%. Unless noted, calls come from the whole dose curve; as a rule, active = well fitted inhibition curve with a large enough effect (not every such curve was filed as active); inconclusive = small, poorly fitted or top-dose-only effect, or another doubt; inactive = no such curve, though single readings can be large or run the other way. Unless noted, % is set by controls: 0 for no effect and ±100 for the full control effect.

SMILES	ALDH1A1 inh	12-hLO inh	HPGD block	PNC assembly inh	Lamin A splicing
COc1cccc(CNC(=O)c2oc3c(c2C)-c2nn(Cc4cccc(Cl)c4)cc2CC3)c1OC	.	.	.	.	0%[46 µM]
COc1cccc2c(=O)n(CC(=O)N3CCc4ccccc43)ccc12	?	1%	-16%	16	-10%
COC(=O)C1(Cc2ccccc2)NC(c2ccc(F)cc2)C2C(=O)N(C)C(=O)C21 (centres undefined)	1%	0%	3%	36	-11%
CCOc1ccc(CCNC(=O)C2=C(C)C(=O)OC23CCC(C)CC3)cc1 (centres undefined)	-1%	-1%	-14%	83	4%
COc1ccccc1CNC(=O)c1cnc2sc(N3CCOCC3)nn2c1=O	.	.	.	.	4%[46 µM]
CCOC(=O)N1CCN(C(=O)CSCc2nc(-c3ccccc3C)oc2C)CC1	?	1%	-11%	-29	?
O=S(=O)(c1ccc(F)cc1)n1ccc2cccnc21	12%	6%	-6%	-100*	-12%
COc1ccc2nc(NS(=O)(=O)c3ccc(NC(C)=O)cc3)sc2c1	-8%	-3%	28µM*	0	-7%
COc1cccc(NC(=O)CSc2nc(=O)n(Cc3ccncc3)c3c2CCC3)c1	.	.	.	.	-8%[46 µM]
CC(=O)N(C(C)=O)N1C(=O)C2C3c4ccccc4C(c4ccccc43)C2C1=O (centres undefined)	3%	.	.	.	-1%[46 µM]
COc1ccc(-n2nnnc2SCC(=O)c2ccc(O)c(O)c2)cc1	-14%	?	25µM*	30	?
CC(C)Oc1cccc(C(=O)Nc2ccc3oc(-c4ccccc4)nc3c2)c1	.	.	.	.	-12%[46 µM]
Cc1ccc(-c2ccc(S(=O)(=O)NCc3ccco3)cc2)cc1	12%	.	.	.	10%[46 µM]
COc1ccc(S(=O)(=O)Nc2ccccn2)c(C)c1C	25µM*	-4%	-8%	?	-7%
Cc1ccc(NC(=O)CCSc2nnnn2-c2ccc3c(c2)OCO3)cc1C	13µM*	-8%	-27%	35	-7%
O=C(Nc1nc2ccccc2n1Cc1ccc(Cl)cc1)c1ccco1	-8%	-3%	?	35	10%
COc1ccc(Oc2coc3cc(OC(=O)/C=C/c4ccccc4)ccc3c2=O)cc1	6%	-5%	-1%	-81*	-6%
COc1cccc(CNC(=O)CSc2ncc(S(=O)(=O)c3ccc(C)c(Cl)c3)c(=O)[nH]2)c1	.	.	.	.	2%[46 µM]
C=CCN1C(=O)C2(c3ccccc31)C1CCCC=C1C(C#N)=C(N)C2(C#N)C#N (centres undefined)	10µM*	-23%	-13%	-29	-8%
CCOc1ccc(S(=O)(=O)NCCSCc2ccco2)cc1	2.8µM*	-5%	-22%	?	-16%
Cc1cc(C)c(NC(=O)C[C@H](CC(=O)O)c2cccc3ccccc23)c(C(=O)N2CCC3(CCCC3)CC2)c1	-8%	-5%	10%	.	?
CCN(CC)C(=O)Cn1nnc(-c2ccc(C)o2)n1	25µM*	0%	-11%	-3	6%
COc1cccc(C(=O)N2CCN(C(=O)c3cccs3)CC2)c1OC	22µM*	4%	-9%	-5	?
Cn1cccc1/C=N/NC(=O)c1cccnc1	-12%	3%	-9%	?	-5%
CCOc1ccc(NC(=O)NCCn2nnc3cc(S(=O)(=O)N(C)C)ccc32)cc1	.	.	.	.	15%[46 µM]
SMILES	ALDH1A1 inh	12-hLO inh	HPGD block	PNC assembly inh	Lamin A splicing
Cc1ccc(S(=O)(=O)Nc2cc(C(=O)NCCN(C)C)ccc2N2CCCCC2)cc1	16µM*	0%	-6%	56	-10%
CN1C(=O)/C(=C/c2ccccc2OCc2cccc(F)c2)NC1=S	-12%	0%	4.5µM*	28	-11%
S=C(NCC1CCCO1)Nc1ccc(Nc2ccccc2)cc1 (centres undefined)	?	.	.	.	19%[46 µM]
O=c1c(-c2cccs2)nc2cncnc2n1-c1ccccc1	?	.	.	.	2%
Cn1c(=O)c(-c2cc(F)cc(F)c2)nc2cnc(Oc3cccc(Cl)c3)nc21	?	-6%	-30%	.	.
COc1ccc(NC(=O)/C=C/c2ccccc2)c([N+](=O)[O-])c1	8%	-2%	-1%	-82*	-1%
Cc1ccc(-n2c(CSc3nc(C)cc(C)n3)nnc2SCC(=O)N2CCCC2)cc1	?	-7%	3%	-100*	3%
CC(=O)c1cccc(NS(=O)(=O)c2ccc3c(c2)oc(=O)n3C)c1	22µM*	-6%	-23%	?	?
Cc1ccc(C(=O)NC(=S)Nn2cnnc2)cc1	20µM*	0%	?	-20	-8%
Cn1cccc1C(=O)N1CCC2(CC1)CN(C(=O)Nc1cccc(C#N)c1)C2	28µM*	-3%	-16%	.	.
O=C(NC1CC1)c1cccc(Nc2ccc(-c3ccc4c(c3)OCCO4)nn2)c1	?	-6%	28µM*	6	?
COc1ccc(CCNC(=O)c2cc(-c3ccc(C)c(C)c3)nc3ccccc23)cc1OC	.	.	.	.	5%[46 µM]
CCCCNC(=O)c1sc2nc(C)cc(COC)c2c1-n1cccc1	?	-10%	-9%	-22	?
COCCn1c(=O)c(-c2ccccc2)nc2cnc(Nc3cccc(OC)c3)nc21	5%	.	.	.	?
COc1ccc(NC(=O)CSc2nc3[nH]ncc3c(=O)n2-c2ccccc2C)cc1OC	28µM*	0%	-8%	?	?
CC[N+]1(C)C2CCC1CC(OC(=O)[C@H]1CCC(C(=O)OC3CC4CCC(C3)[N+]4(C)CC)(c3ccccc3)c3ccccc31)C2 (some centres undefined)	2%	.	.	.	.
CC[C@@]12CCCN3CCc4c(n(c5ccccc45)[C@](O)(C(=O)OC)C1)C32 (some centres undefined)	-6%	1%	-5%	.	.
COc1ccc(OC)c(NC(=O)C2CCN(S(=O)(=O)c3ccc4c(c3)CCCC(=O)N4)CC2)c1	.	.	.	.	4%[46 µM]
O=C(Cn1cnc2onc(-c3ccc(F)cc3)c2c1=O)N1CCN(c2ccc(F)cc2)CC1	.	.	.	.	5%[46 µM]
CCn1c(NC(=O)c2ccc(C)cc2)c2ccccc2nc1=O	3%	6%	1%	-90*	-7%
COc1ccc(OC)c(CCNC(=O)c2c3c(nc4ccccc24)C(=O)N(C2CCCCC2)C3)c1	.	.	.	.	-11%[46 µM]
CC(C)c1onc(C(=O)N2CCCCCC2)c1[N+](=O)[O-]	25µM*	.	.	.	?
OC[C@H]1NC[C@H](O)[C@@H](O)[C@H]1O	-13%	6%	-11%	.	.
CCc1ccc2c(CN3CCN(S(=O)(=O)c4cccs4)CC3)cc(=O)oc2c1	13µM*	-3%	-19%	?	?
